Data published in PubChem BioAssay (NCATS).
Where “and” joins values, the source holds several entries; their conditions need not be identical. Equal values may be shown once. Results filed as inconclusive are left out. A call without a number means that no potency is given here. Calls of active or inactive are those of the source. Unless noted, calls come from the whole dose curve; as a rule, active = well fitted curve in the direction sought with a large enough effect; inconclusive = small, poorly fitted or top-dose-only effect, or another doubt; inactive = no such curve, though single readings can be large; an effect the other way counts as inactive or inconclusive.

Assays:
[1] = biological target: Cytochrome P450 3A4 (Homo sapiens) (UniProt P08684); experiment: qHTS Assay for Inhibitors and Substrates of Cytochrome P450 3A4 (AID 884); note: potency is the fitted concentration of half-maximal effect; nearly all actives have a fitted effect of over 50% in size
Cytochrome P450 3A4 (Homo sapiens), sequence (P08684 whole entry, looked up): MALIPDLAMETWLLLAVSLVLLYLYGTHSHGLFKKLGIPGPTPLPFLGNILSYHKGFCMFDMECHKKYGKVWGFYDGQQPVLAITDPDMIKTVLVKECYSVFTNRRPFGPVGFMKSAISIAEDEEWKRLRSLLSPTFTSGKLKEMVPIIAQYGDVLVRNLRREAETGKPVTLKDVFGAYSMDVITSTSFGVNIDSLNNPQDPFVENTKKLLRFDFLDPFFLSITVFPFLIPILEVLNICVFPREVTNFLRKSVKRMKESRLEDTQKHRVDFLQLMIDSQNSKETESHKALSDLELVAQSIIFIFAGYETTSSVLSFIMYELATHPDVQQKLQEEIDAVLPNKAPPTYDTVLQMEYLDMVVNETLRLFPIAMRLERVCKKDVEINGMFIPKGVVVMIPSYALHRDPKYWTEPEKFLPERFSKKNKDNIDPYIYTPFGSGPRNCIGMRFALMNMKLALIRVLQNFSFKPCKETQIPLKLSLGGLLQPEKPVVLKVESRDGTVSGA
Outline: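 Luminescent readout of luciferin produced by CYP3A4 (20 nM) dealkylation of Luciferin-PPXE, 25 uM (its KM). NADPH-driven reaction ran 60 min at RT after 10 min compound preincubation; data scaled to 57 uM ketoconazole as 100% inhibition.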

[2] = biological target: Cytochrome P450 3A4 (Homo sapiens) (UniProt P08684); experiment: qHTS Assay for Activators of Cytochrome P450 3A4 (AID 885); note: nearly all actives have a fitted effect of over 65% in size
Outline: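 Activators are scored by enhanced luminescence from CYP3A4 conversion of luciferin-PPXE (25uM, equal to KM) to luciferin, after 60 min at RT with an NADPH-regenerating system.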

[3] = Confirmation and Secondary Assay for Modulators of Hemoglobin Beta Chain Splicing at IVS2 654 locus (AID 910);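 note: HeLa cells stably carrying EGFP split by mutant beta-globin IVS2-654 intron; per-well total GFP intensity by laser scanning cytometry after 2-day treatment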
Outline: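 Readout: per-well total peak green fluorescence (488 nm ex, 500–520 nm em) from objects 5–250 µm, reflecting correct splicing of an EGFP-654 reporter. Compounds were applied for 2 days at 37 °C to overnight-plated HeLa EGFP-654 cells; controls were DMSO and 500 nM IVS2-654 PNA.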

[4] = Confirmation and Secondary Assay for Modulators of Hemoglobin Beta Chain Splicing at IVS2 705 locus (AID 930);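 note: HeLa cells stably expressing the EGFP-705 splicing reporter; GFP fluorescence per well restored by corrected splicing of the IVS2-705 intron in EGFP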
Outline: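 Stable HeLa line with EGFP disrupted by mutant beta-globin intron 2 (705). Overnight attachment, then 2 days of compound at 37C, 5% CO2. Signal: peak GFP intensity summed over objects 5-250 µm.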

[5] = qHTS Assay for Lipid Storage Modulators (AID 1519; calls by dose curve); settings: Drosophila S3 cells, BODIPY lipid droplet/cell ratio, laser cytometry, cells loaded with oleic acid; for activity change, negative = inhibition: at 57.5 µM (top of the series)
Outline: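 Cells seeded at 5,000 per well were treated with compounds over a concentration series and loaded with oleic acid (400 uM, as added). Lipid droplet fluorescence (488 nm excitation, 500-530 nm channel) was read by laser-scanning cytometry and normalized to 20 uM Triacsin C.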

[6] = biological target: Ubiquitin carboxyl-terminal hydrolase 1 (Homo sapiens) (UniProt O94782); experiment: Inhibitors of USP1/UAF1: Pilot qHTS (AID 504865);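 note: rhodamine fluorescence freed from ubiquitin-rhodamine substrate followed over time; top concentration of the series differs between compounds; nearly all actives have a fitted effect of over 35% in size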
Ubiquitin carboxyl-terminal hydrolase 1 (Homo sapiens), sequence (O94782 whole entry, looked up): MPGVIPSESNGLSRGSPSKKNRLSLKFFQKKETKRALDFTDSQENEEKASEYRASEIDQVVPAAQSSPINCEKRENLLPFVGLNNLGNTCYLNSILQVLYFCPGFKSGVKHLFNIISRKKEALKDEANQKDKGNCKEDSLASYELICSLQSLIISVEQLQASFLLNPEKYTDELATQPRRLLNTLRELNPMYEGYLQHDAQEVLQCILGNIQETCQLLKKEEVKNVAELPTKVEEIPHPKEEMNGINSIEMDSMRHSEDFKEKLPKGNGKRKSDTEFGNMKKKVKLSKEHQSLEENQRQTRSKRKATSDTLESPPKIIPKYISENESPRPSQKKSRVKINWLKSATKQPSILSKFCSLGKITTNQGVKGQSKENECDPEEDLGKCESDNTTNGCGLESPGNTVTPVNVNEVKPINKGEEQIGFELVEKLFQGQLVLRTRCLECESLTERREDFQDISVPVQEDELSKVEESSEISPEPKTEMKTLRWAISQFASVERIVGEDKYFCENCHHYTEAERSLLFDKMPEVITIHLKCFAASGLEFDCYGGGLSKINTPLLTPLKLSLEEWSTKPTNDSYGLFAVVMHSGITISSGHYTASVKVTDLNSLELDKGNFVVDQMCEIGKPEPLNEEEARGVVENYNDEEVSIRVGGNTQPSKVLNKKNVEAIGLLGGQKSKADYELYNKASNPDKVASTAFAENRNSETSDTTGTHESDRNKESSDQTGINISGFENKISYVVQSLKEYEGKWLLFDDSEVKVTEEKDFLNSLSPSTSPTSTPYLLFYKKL
Outline: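 In 50mM HEPES pH 7.8 containing 0.5mM EDTA, 1mM TCEP, 0.1 mg/ml BSA and 0.01% Tween-20, 1nM USP1/UAF1 is exposed to compound for 15 min, then Ub-Rho (150nM final) is added and fluorescence is read over time.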

[7] = biological target: DNA dC->dU-editing enzyme APOBEC-3G (Homo sapiens) (UniProt Q9HC16); experiment: qHTS for inhibitors of Vif-A3G interactions: Validation (AID 588379)
DNA dC->dU-editing enzyme APOBEC-3G (Homo sapiens), sequence (Q9HC16 whole entry, looked up): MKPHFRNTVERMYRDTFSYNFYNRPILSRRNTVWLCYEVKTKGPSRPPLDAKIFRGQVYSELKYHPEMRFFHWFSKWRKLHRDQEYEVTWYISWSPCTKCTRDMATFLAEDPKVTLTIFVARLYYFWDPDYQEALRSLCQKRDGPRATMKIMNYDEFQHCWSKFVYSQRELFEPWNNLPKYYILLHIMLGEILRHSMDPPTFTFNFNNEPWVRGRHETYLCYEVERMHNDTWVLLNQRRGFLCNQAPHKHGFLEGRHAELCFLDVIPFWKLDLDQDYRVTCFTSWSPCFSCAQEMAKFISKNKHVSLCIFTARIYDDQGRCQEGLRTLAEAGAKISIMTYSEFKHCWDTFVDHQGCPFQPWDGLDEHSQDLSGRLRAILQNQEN
Outline: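 Yellow fluorescence (Ex 488, Em 500-530) of Vif-coexpressing HeLa A3G-eYFP cells, scanned by Acumen cytometer, reports blocked A3G degradation. Cells plated at 700/well overnight at 37 deg C before compound addition, then a further overnight compound incubation at 37 deg C.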

[8] = measured here: cell count channel max response
[9] = measured here: lipid channel max response

| SMILES | Potency [1] | Potency [2] | Potency [3] | outcome [4] | activity change, negative = inhibition [5] | max response [5, 8] | max response [5, 9] | Potency [6] | outcome [7] |
| --- | --- | --- | --- | --- | --- | --- | --- | --- | --- |
| COC(=O)C1OC(=O)C2OC23[C@]2(C)C(O)CC4C(C)(C)C(OC(C)=O)CC(OC(C)=O)[C@@]4(C)C2CC[C@@]13C (stereo not given in full) | 251 nM (active) and 794 nM (active) | inactive | inactive | inactive | -1.67% (inactive) and 3.12% (inactive) | 17.5% and 7.5% | 17.7% and 13.2% | inactive | – |
| CC(=O)Oc1c(C)c(C)c2c(c1C)CCC(C)(CCCC(C)CCCC(C)CCCC(C)C)O2 (stereo not given) | – | – | inactive | inactive | 7.46% (inactive) and -0.674% (inactive) | 1.52% and -6.76% | 12.6% and -6.49% | inactive | inactive |
